The text below walks through data of a collection of fitness landscapes (doi:10.1016/j.celrep.2020.107928).

Whole data set: some 81,000 sequences, median “one-hybrid fitness for binding NBS DNA” near -0.1, cut for the highest 2% near 0.36. The sample as a whole holds a higher share of the highest values than the screen did.

Sequences and labels used below:
B1: Caulobacter ParB omega fusion; a variant is named by its letters at X, in order, B8GW30 (parent)
chain: MESVVVGEPGMSEGRRGLGRGLSALLGEVDAAPAQAPGEQLGGSREAPIEILQRNPDQPRRTFREEDLEDLSNSIREKGVLQPILVRPSPDTAGEYQIVAGERAWRAAQRAGLKTVPIMVRELDDLAVLEIGIIENVQRADLNVLEEALSYKVLMEKFERTQENIAQTIGKSXSHVANXMRLLXLPDEVQSYLVSGELTAXHARAIAAAADPVALAKQIIEGGLSVRETEALARKAPNLSAGKSKGGRPPRVKDTDTQALESDLSSVLGLDVSIDHRGSTGTLTITYATLEQLDDLCNRLTRGI

The variants in this assay derive from B1. Kind of assay: one-hybrid fitness for binding NBS DNA (the Noc-binding site; scaled: cognate 1, non-cognate 0); higher = stronger binding. To be noted: with NBS DNA site. The method, boiled down: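 Fitness is the rescaled log change in variant-to-wild-type read ratio, measured by Illumina sequencing of plasmids before and after bacterial one-hybrid selection. The scale puts cognate at 1 and non-cognate at 0. Selection of Caulobacter ParB libraries, four specificity codons randomised, took place in E. coli USO with a HIS3 reporter, site 19 bp from the promoter, over 48 hours at 37°C on M9-minus-histidine with 0.1 mM IPTG and 5 mM 3-AT.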
As for LADD, the “one-hybrid fitness for binding NBS DNA” value was at most 0.2. For DHMR the value was at most 0.2. For RSEM the value was at most 0.2.

As to KIPV, the “one-hybrid fitness for binding NBS DNA” value was at most 0.2.

For AVRD, the “one-hybrid fitness for binding NBS DNA” value was at most 0.2. For ISPK the value was at most 0.2; for CECG, at most 0.2; for HLGA, at most 0.2.

For the variant KQRR, the “one-hybrid fitness for binding NBS DNA” value came out at 0.416. As for KPRR, the figure is at most 0.2; as for NQRR, at most 0.2; as for KCRR, 0.46. For KSRR the value was 0.343; for KQYR, at most 0.2; for KHQR, at most 0.2.

As for KHYR, the “one-hybrid fitness for binding NBS DNA” value was at most 0.2. In the case of KHRR, the “one-hybrid fitness for binding NBS DNA” value was 0.367. For PLRA the value was at most 0.2; for YGEG, at most 0.2; for NPWT, at most 0.2. YGMG: the “one-hybrid fitness for binding NBS DNA” value was at most 0.2. For ETAK the value was at most 0.2; for RFQF, at most 0.2.

In the case of NMWY, the “one-hybrid fitness for binding NBS DNA” value is at most 0.2. As for NYHG, the figure is at most 0.2; as for ANWC, at most 0.2; as for AQQE, at most 0.2. Turning to RPKH, the “one-hybrid fitness for binding NBS DNA” value was at most 0.2. Consider RMKH, for which the “one-hybrid fitness for binding NBS DNA” value is 0.402. As for RMVS, the figure is 0.29. For RMKD the value was at most 0.2; for RMKS, 0.598.

In the case of RSKH, the “one-hybrid fitness for binding NBS DNA” value was determined as 0.357.

In the case of RMKN, the “one-hybrid fitness for binding NBS DNA” value was at most 0.2. As for RCKH, the figure is 0.403. Turning to RMKP, the “one-hybrid fitness for binding NBS DNA” value was at most 0.2.

As for CHSP, the “one-hybrid fitness for binding NBS DNA” value is at most 0.2. Consider DPDC, for which the “one-hybrid fitness for binding NBS DNA” value is at most 0.2.

For RVHR, the “one-hybrid fitness for binding NBS DNA” value was determined as 0.484. As for RVFT, the figure is 0.271; as for RVAT, 0.383; as for RVHP, at most 0.2. For RVHD the value was at most 0.2; for RVHM, at most 0.2; for RVAS, 0.358. For RVHT the value was 0.487. As to RVHH, the “one-hybrid fitness for binding NBS DNA” value is at most 0.2. For RVHN, the “one-hybrid fitness for binding NBS DNA” value is at most 0.2. Regarding RVHS, the “one-hybrid fitness for binding NBS DNA” value worked out at 0.461. As for RVHY, the figure is at most 0.2; as for GNNW, at most 0.2; as for HSLW, at most 0.2. As for SLMG, the figure is at most 0.2. As for ACAR, the figure is at most 0.2.

KRNK: the “one-hybrid fitness for binding NBS DNA” value is at most 0.2. For SCKG the value was at most 0.2; for SRHE, at most 0.2. As for IGMS, the figure is at most 0.2. As for LVKR, the figure is at most 0.2; as for RVQD, at most 0.2; as for RVYT, 0.357. As to RVQP, the “one-hybrid fitness for binding NBS DNA” value is at most 0.2. As for RVPT, the figure is at most 0.2; as for RVQT, 0.438. For RVRT the value was 0.631; for QQQI, at most 0.2.

Take DRRL: the “one-hybrid fitness for binding NBS DNA” value is at most 0.2. For MTMS the value was at most 0.2. For RRCS the value was 0.642; for RRCG, 0.296. As for RRCD, the “one-hybrid fitness for binding NBS DNA” value was at most 0.2.

As for RRCP, the “one-hybrid fitness for binding NBS DNA” value was at most 0.2. As for RRCN, the figure is 0.248. For RRCH the value was 0.382; for SSEH, at most 0.2. For RHQN the value was at most 0.2; for RKQS, 0.543; for RHQH, at most 0.2. Regarding RTQD, the “one-hybrid fitness for binding NBS DNA” value was at most 0.2. As for RKQD, the figure is at most 0.2; as for RSQS, 0.433; as for RHQS, 0.455.

For the variant RTQS, the “one-hybrid fitness for binding NBS DNA” value turned out to be 0.459. As for RKQN, the figure is at most 0.2; as for RTQH, at most 0.2. For RSQN the value was at most 0.2; for RSQD, at most 0.2. As for YQLE, the “one-hybrid fitness for binding NBS DNA” value is at most 0.2. For WLLP the value was at most 0.2; for PIRG, at most 0.2.

Turning to RLRW, the “one-hybrid fitness for binding NBS DNA” value was at most 0.2. As for TAYQ, the figure is at most 0.2. As for ARIK, the figure is at most 0.2.

With ACVN, the “one-hybrid fitness for binding NBS DNA” value is at most 0.2. On to VRHN, for which the “one-hybrid fitness for binding NBS DNA” value was at most 0.2. As for IRAF, the figure is at most 0.2; as for KMGK, at most 0.2. For VQSE the value was at most 0.2; for DNKI, at most 0.2. As for DLTY, the figure is at most 0.2. WNVE: the “one-hybrid fitness for binding NBS DNA” value is at most 0.2.

In the case of RMQS, the “one-hybrid fitness for binding NBS DNA” value was 0.409. For RMQN the value was at most 0.2.

RLQS: the “one-hybrid fitness for binding NBS DNA” value was 0.382.

On to RAQD, for which the “one-hybrid fitness for binding NBS DNA” value was at most 0.2. For RCQS the value was 0.474; for RAQS, 0.416.

On to RLQH, for which the “one-hybrid fitness for binding NBS DNA” value was at most 0.2.

RMQH: the “one-hybrid fitness for binding NBS DNA” value is at most 0.2. As for RDQS, the figure is at most 0.2; as for RAQN, at most 0.2. For RPQS the value was at most 0.2. As for RLQP, the figure is at most 0.2. For the variant PCVC, the “one-hybrid fitness for binding NBS DNA” value was at most 0.2. For NLCG the value was at most 0.2. For TPCN the value was at most 0.2.

As to RCCC, the “one-hybrid fitness for binding NBS DNA” value is at most 0.2. VASN: the “one-hybrid fitness for binding NBS DNA” value was at most 0.2. As for HSTM, the figure is at most 0.2; as for SDNA, at most 0.2; as for FLCR, at most 0.2.

As to WDPR, the “one-hybrid fitness for binding NBS DNA” value is at most 0.2. As for GLGG, the figure is at most 0.2; as for RSGH, at most 0.2; as for RPGR, at most 0.2. As for RSGP, the figure is at most 0.2; as for RFGR, 0.23; as for RSGR, 0.459. For RCGR the value was 0.523; for HRAM, at most 0.2.

For FIVS, the “one-hybrid fitness for binding NBS DNA” value is at most 0.2.

In the case of DFTV, the “one-hybrid fitness for binding NBS DNA” value was at most 0.2. As for TRYT, the figure is 0.334; as for TRRT, 0.526. As for TCNT, the figure is at most 0.2. As for TRRN, the figure is at most 0.2; as for TRYS, at most 0.2; as for TRNT, 0.459.

For the variant TCRT, the “one-hybrid fitness for binding NBS DNA” value was at most 0.2. For TRRS the value was 0.38; for TCKT, at most 0.2. For TRKT the value was 0.578; for TRVT, at most 0.2.

On to TRDT, for which the “one-hybrid fitness for binding NBS DNA” value was at most 0.2. As for PANE, the figure is at most 0.2; as for KSQQ, at most 0.2; as for NCPT, at most 0.2. As for FMKS, the figure is at most 0.2.

For the variant QNLL, the “one-hybrid fitness for binding NBS DNA” value is at most 0.2. For SKPR the value was at most 0.2; for CSPY, at most 0.2; for QVAP, at most 0.2. With QRFF, the “one-hybrid fitness for binding NBS DNA” value was at most 0.2.

Consider QRAR, for which the “one-hybrid fitness for binding NBS DNA” value is 1.01. As for QRFR, the figure is 0.865. With DRAR, the “one-hybrid fitness for binding NBS DNA” value was at most 0.2.

With NRAR, the “one-hybrid fitness for binding NBS DNA” value was at most 0.2. As for IFSI, the figure is at most 0.2; as for RYTI, at most 0.2; as for HQWA, at most 0.2. For NIMG the value was at most 0.2; for QTQG, at most 0.2. As to QHQT, the “one-hybrid fitness for binding NBS DNA” value was 0.363.

For QCQT, the “one-hybrid fitness for binding NBS DNA” value amounted to 0.526. Take QKQF: the “one-hybrid fitness for binding NBS DNA” value was at most 0.2. On to QKQT, for which the “one-hybrid fitness for binding NBS DNA” value was 0.578. As for QDQT, the figure is at most 0.2; as for QTQT, 0.577. For QSQT the value was 0.411. On to QKQC, for which the “one-hybrid fitness for binding NBS DNA” value is at most 0.2. For the variant QAQT, the “one-hybrid fitness for binding NBS DNA” value turned out to be 0.364. On to QPQT, for which the “one-hybrid fitness for binding NBS DNA” value is at most 0.2. For QTQC, the “one-hybrid fitness for binding NBS DNA” value is 0.239.

For FPTH, the “one-hybrid fitness for binding NBS DNA” value was at most 0.2.

Consider SIGR, for which the “one-hybrid fitness for binding NBS DNA” value is at most 0.2.

As for LNNM, the “one-hybrid fitness for binding NBS DNA” value was at most 0.2. For TFLV the value was at most 0.2. For QLGE the value was at most 0.2; for CTTF, at most 0.2; for YCLC, at most 0.2.

On to SKES, for which the “one-hybrid fitness for binding NBS DNA” value is at most 0.2.

Take QLQN: the “one-hybrid fitness for binding NBS DNA” value was at most 0.2. For the variant QLQT, the “one-hybrid fitness for binding NBS DNA” value amounted to 0.37.

QLQP: the “one-hybrid fitness for binding NBS DNA” value was at most 0.2. As for MYYS, the figure is at most 0.2; as for HTKF, at most 0.2. As for FQTK, the figure is at most 0.2. As for QAYM, the figure is at most 0.2. For QRKM, the “one-hybrid fitness for binding NBS DNA” value was found to be 0.557.

Regarding QPKM, the “one-hybrid fitness for binding NBS DNA” value was at most 0.2. For QCKM the value was 0.464. For QIKM the value was 0.249; for QRVM, 0.265. Turning to QSKM, the “one-hybrid fitness for binding NBS DNA” value came out at 0.362. For QTVM the value was at most 0.2; for QTWM, at most 0.2. Turning to QTKM, the “one-hybrid fitness for binding NBS DNA” value was 0.563.

Take QAVM: the “one-hybrid fitness for binding NBS DNA” value was at most 0.2. As for QAKM, the figure is 0.392.
